Data published in PubChem BioAssay (NCATS).
Results filed as inconclusive are left out. Where a call stands in place of a potency, no number is given. Active and inactive are the calls of the source. Calls come from the whole dose curve; as a rule, active = well fitted inhibition curve with a large enough effect; inconclusive = small, poorly fitted or top-dose-only effect; inactive = flat fitted curve, though single readings scatter.

Each compound was assayed on CP203 (assay: qHTS profiling for inhibitors of Plasmodium falciparum proliferation (AID 504749; note: nearly all actives have a fitted effect of over 60% in size)). Settings: P. falciparum in erythrocytes, SYBR Green DNA, 72 h; series mostly up to 28.7 µM.
Text: NIH National Institute of Allergy and Infectious Diseases [NIAID] NIH Chemical Genomics Center [NCGC] MLPCN Grant: None Assay Provider: Xinzhuan Su, NIAID NCGC Assay Overview: Plasmodium falciparum is a virulent malarial parasite that kills 1-2 million people worldwide each year. Transmitted by mosquitoes, the sporozoite form of the parasite enters the blood stream to infect hepatocytes, where they become merozoites that infect red blood cells (erythrocytes). Within erythrocytes, merozoites begin a […] cycle of growth and division, after which the parasite is released to infect new red blood cells. Gametocytes, which form within erythrocytes as well, circulate in the bloodstream and are ingested by the mosquito, thereby completing the life cycle. To profile malarial isolates for differential chemical responses and to identify inhibitors of malarial growth, an assay that measures P. falciparum growth and replication within erythrocytes was employed. This assay uses a DNA binding fluorescent dye (SYBR Green) to detect parasite DNA following cell lysis. Because mature erythrocytes lack DNA, only Plasmodium-derived DNA is detected.
NCGC Assay Protocol Summary: The SYBR Green viability assay was adapted from a method described previously (Plouffe et al., 2008). For screening 3 ul culture medium was dispensed into 1536 well black clear bottom plates (Aurora Biotechnologies) using a Multidrop Combi (Thermo Fisher Scientific Inc.), 23 nL compounds in DMSO were added by a pin tool (Kalypsys), and 5 ul of erythrocytes infected with P. falciparum (0.3% parasitemia, 2.5% hematocrit final concentration) were added. The plates were incubated at 37 C in a humidified incubator in 5% CO2 for 72 h, and 2 ul lysis buffer (20 mM Tris HCl, 10 mM EDTA, 0.16% saponin, 1.6% triton X, 10X SYBR Green I supplied as 10,000X […] by Invitrogen) was added to each well. The plates were mixed for 25 sec with gentle shaking and incubated overnight at room temperature in the dark. The following morning, fluorescence intensity at 485(14) nm excitation and 535(25) nm emission wavelengths was measured on an EnVision (Perkin Elmer) plate reader. Plate reads were normalized relative to the control inhibitor (0.29 uM artemisinin) and vehicle (DMSO) wells present on each plate and then corrected by an algorithm using vehicle-only control plates at the beginning and end of the compound plate stack.
Potency is the fitted concentration of half-maximal effect.

Which Potency does the source give for `NC(=O)c1cccnc1` here?
Its Potency is “inactive”.

With `CC(C)NCC(O)c1ccc(NS(C)(=O)=O)cc1` (stereo not given) as the compound, how does the Potency read?
The Potency was “inactive”.

With `CCc1c2c(nc3ccc(OC(=O)N4CCC(N5CCCCC5)CC4)cc13)-c1cc3c(c(=O)n1C2)COC(=O)[C@]3(O)CC` as the compound, how does the Potency read?
Its Potency is “inactive”.

With `CC[C@H](NC(C)C)[C@H](O)c1ccc(O)c2[nH]c(=O)ccc12` as the compound, how does the Potency read?
The Potency was “inactive”.

For `Cc1nnc(NS(=O)(=O)c2ccc(N)cc2)s1`, which Potency is on record?
Its Potency is “inactive”.

How did the Potency turn out when `CN1CCN(c2c(F)cc3c(=O)c(C(=O)O)cn4c3c2OCN4C)CC1` was run?
The Potency was “inactive”.

Which Potency does the source give for `Cc1cccc(N(C)C(=S)Oc2ccc3ccccc3c2)c1` here?
Its Potency is “inactive”.

For `N=C(N)c1ccc(OCCCCCOc2ccc(C(=N)N)cc2)cc1`, which Potency is on record?
The Potency was 953 nM (active).

For `COc1ccc2cc3[n+](cc2c1OC)CCc1cc2c(cc1-3)OCO2`, which Potency is on record?
Its Potency is 1070 nM (active).

How did the Potency turn out when `C#CCN[C@@H]1CCc2ccccc21` was run?
The Potency was “inactive”.

For `CCc1cc(C(N)=S)ccn1`, which Potency is on record?
Its Potency is “inactive”.

`Nc1nc(N)c2nc(CNc3ccc(C(=O)NC(CCC(=O)O)C(=O)O)cc3)cnc2n1` (stereo not given) was tested. Which Potency did it give?
The Potency was “inactive”.

`O=c1oc2c(O)c(O)cc3c(=O)oc4c(O)c(O)cc1c4c23` was tested. Which Potency did it give?
Its Potency is “inactive”.

For `COc1ncnc(NS(=O)(=O)c2ccc(N)cc2)c1OC`, which Potency is on record?
Its Potency is “inactive”.

Which Potency does the source give for `O=NN(CCCl)C(=O)NC1CCCCC1` here?
The Potency was “inactive”.

How did the Potency turn out when `COc1c(N2CCNC(C)C2)c(F)cc2c(=O)c(C(=O)O)cn(C3CC3)c12` (stereo not given) was run?
Its Potency is “inactive”.

For `CCOCC(O)COc1ccc(NC(=O)CC[S+](C)C)cc1` (stereo not given), which Potency is on record?
The Potency was “inactive”.

`CCn1cc(C(=O)O)c(=O)c2cc(F)c(N3CCNCC3)nc21` was tested. Which Potency did it give?
The Potency was “inactive”.

With `S=P(N1CC1)(N1CC1)N1CC1` as the compound, how does the Potency read?
Its Potency is “inactive”.

Which Potency does the source give for `Cc1ccnc2c1NC(=O)c1cccnc1N2C1CC1` here?
The Potency was “inactive”.

How did the Potency turn out when `CC(C)(C#N)c1cc(Cn2cncn2)cc(C(C)(C)C#N)c1` was run?
The Potency was “inactive”.

`COc1nc(N)nc2c1ncn2[C@@H]1O[C@H](CO)[C@@H](O)[C@@H]1O` was tested. Which Potency did it give?
Its Potency is “inactive”.

For `COc1cc(NS(=O)(=O)c2ccc(N)cc2)nc(OC)n1`, which Potency is on record?
The Potency was “inactive”.

Which Potency does the source give for `CC(=O)Oc1ccccc1C(=O)Nc1ncc([N+](=O)[O-])s1` here?
Its Potency is “inactive”.

How did the Potency turn out when `CC1=NN(c2ccccc2)C(=O)C1` was run?
Its Potency is “inactive”.

For `CCOC(=O)c1ccc(OC(=O)CCCCCN=C(N)N)cc1`, which Potency is on record?
Its Potency is “inactive”.

How did the Potency turn out when `CN(Cc1cc(Br)cc(Br)c1N)C1CCCCC1` was run?
The Potency was “inactive”.

`COC(=O)Nc1nc2ccc(Sc3ccccc3)cc2[nH]1` was tested. Which Potency did it give?
The Potency was “inactive”.

For `CCC(C)(C)c1ccc(CC(C)CN2C[C@@H](C)O[C@@H](C)C2)cc1` (stereo not given in full), which Potency is on record?
The Potency was “inactive”.

With `COc1cnc(NS(=O)(=O)c2ccc(N)cc2)nc1` as the compound, how does the Potency read?
The Potency was “inactive”.

How did the Potency turn out when `NC(N)=NC(N)=NCCc1ccccc1` was run?
Its Potency is “inactive”.

For `CC(C)(Sc1cc(C(C)(C)C)c(O)c(C(C)(C)C)c1)Sc1cc(C(C)(C)C)c(O)c(C(C)(C)C)c1`, which Potency is on record?
Its Potency is “inactive”.

Which Potency does the source give for `CN(CCOc1ccc(CC2SC(=O)NC2=O)cc1)c1ccccn1` (stereo not given) here?
The Potency was “inactive”.

For `CCCc1nc(C)c2c(=O)[nH]c(-c3cc(S(=O)(=O)N4CCN(CC)CC4)ccc3OCC)nn12`, which Potency is on record?
The Potency was “inactive”.

`O=S(=O)(O)CCS` was tested. Which Potency did it give?
The Potency was “inactive”.

`CCOC(=O)c1ccc(C#Cc2ccc3c(c2)C(C)(C)CCS3)nc1` was tested. Which Potency did it give?
Its Potency is “inactive”.

Which Potency does the source give for `COc1ccc(-c2ccc3cc(C(=O)O)ccc3c2)cc1C12CC3CC(CC(C3)C1)C2` here?
The Potency was “inactive”.

`O=P(O)(O)C(O)(Cc1cccnc1)P(=O)(O)O` was tested. Which Potency did it give?
The Potency was “inactive”.

`Cc1ncc([N+](=O)[O-])n1CCO` was tested. Which Potency did it give?
The Potency was “inactive”.

With `COc1cc([C@@H]2c3cc4c(cc3[C@H](O)[C@H]3COC(=O)[C@H]23)OCO4)cc(OC)c1OC` as the compound, how does the Potency read?
Its Potency is 12000 nM (active).
